# According to PubChem BioAssay (NCATS):
# Results filed as inconclusive are left out. Where a call stands in place of a potency, no number is given. Calls of active or inactive are those of the source. Calls follow the shape of the dose curve; as a rule, active = well fitted curve in the direction sought with a large enough effect; inconclusive = small, poorly fitted or top-dose-only effect, or another doubt; inactive = no such curve, though single readings can be large; an effect the other way counts as inactive or inconclusive.
# Legend:
# [1] = Viability qHTS for inhibitors of the SERCaMP assay screened against the NCATS CANVASS Library (AID 1347400); conditions: SH-SY5Y SERCaMP cells viability, CellTiter-Glo, 48 h; also: potency is read from the fitted curve at half-maximal effect; nearly all actives have a fitted effect of over 70% in size
# Excerpt: Natural products and their derivatives continue to be wellsprings of nascent therapeutic potential. However, many laboratories have limited resources for biological evaluation, leaving their previously isolated or synthesized compounds largely or completely untested. To address this issue, the Canvass library of natural products was assembled (https://tripod.nih.gov/canvass), in collaboration with academic and industry researchers, for quantitative high-throughput screening (qHTS) across a diverse set of cell-based and biochemical assays. The pure (>85% purity by liquid chromatography/mass spectrometry [LC/MS]) Canvass library of 346 natural products were submitted by 45 academic laboratories and companies around the world. We collected pure natural products to circumvent deconvolution and structure elucidation due to time and resource limitations. The library was formatted into 1536-well plates and evaluated in 50 qHTS (in an 11-pnt concentration series) bioassays with broad scope of disease-relevant mechanisms. The resulting data set from 50 different assays was then systematically analyzed to identify overall trends and specific natural products with interesting biological activities. […]
# SERCaMP Viability assay protocol: 1. […] Luminescence signal was obtained via the ViewLux plate reader (Perkin Elmer) using the clear emission filter and 1x binning, 2 seconds exposure settings.
# [2] = Redox Reaction Profiling qHTS: Assay Interference Panel against the NCATS CANVASS Library (AID 1347401); conditions: resazurin-DTT redox cycling, fluorescence, 15 min; series mostly up to 57.1 µM
# Procedure, shortened: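 Redox-cycling liability assessed as DTT-driven conversion of resazurin (5 uM, with 200 uM DTT, HEPES pH 7.3) to fluorescent resorufin. Fluorescence at 525/598 nm measured initially and after 15 min dark incubation.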
# [3] = qHTS for inhibitors of adenylyl cyclases using a fission yeast platform: a pilot screen against the NCATS LOPAC library (AID 1347410); conditions: S. pombe CHP2027, fbp1-GFP fluorescence, 18 h, yeast expressing mammalian AC9 and human GNAS; series mostly up to 57.5 µM
# Procedure, shortened: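 Growth medium went into the plates first, then compounds were pinned (final up to 57 µM), then CHP2027 yeast were added. Plates were incubated overnight (18 h) at 30C in the dark, and GFP was measured by laser scanning cytometry.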
# [4] = molecular target: Calcium and integrin-binding protein 1 (Homo sapiens) (UniProt Q99828); assay: Validation qHTS for Identification of Calcium Integrin Binding protein 1 (CIB1) Competitor (AID 1508618); conditions: CIB1-GST / FITC-alphaIIb peptide fluorescence polarization; series mostly up to 114 µM
# Procedure, shortened: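 Displacement of FITC-alphaIIb peptide (100 nM) from CIB1-GST (1 uM) is monitored by polarization in quantitative HTS format; buffer carries 5 mM CaCl2 and 125 mM NaCl at pH 7.4, incubations are at room temperature.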
# [5] = qHTS to identify inhibitors of the type 1 interferon - major histocompatibility complex class I in skeletal muscle: primary screen against the NCATS Mechanism Interrogation Plate v5.0 (MIPE) Libary (AID 1347411); conditions: iHSKM cells + IFN-b, HiBiT-tagged MHC-I luminescence, 24 h; series mostly up to 45.8 µM; also: nearly all actives have a fitted effect of over 65% in size; also: potency is read from the fitted curve at half-maximal effect
# Procedure, shortened: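 Seed engineered human myoblasts (HLA-B HiBit) in medium without dexamethasone containing 4 ng/ml IFN-beta; after 1 hr add compound titrations (top 46 uM final). Incubate 24 hrs at 37 C, lyse 10 min with HiBiT reagent, read luminescence.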
# Chain of Calcium and integrin-binding protein 1 (Homo sapiens) (Q99828 whole entry, looked up): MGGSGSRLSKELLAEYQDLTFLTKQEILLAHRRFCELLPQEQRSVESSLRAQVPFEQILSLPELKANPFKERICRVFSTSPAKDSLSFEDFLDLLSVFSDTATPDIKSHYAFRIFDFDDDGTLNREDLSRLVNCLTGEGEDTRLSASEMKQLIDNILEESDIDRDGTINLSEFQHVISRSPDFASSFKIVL
smiles,measurement,setting,value
C=C1C(=O)O[C@H]2[C@H]1CC/C(C)=C/CC[C@@]1(C)O[C@@H]21,Potency,[1],13.5 µM (active)
same,outcome,[2],inactive
CC[C@]1(O)CC2CN(CCc3c([nH]c4ccccc34)[C@@](C(=O)OC)(c3cc4c(cc3OC)N(C)[C@H]3[C@@](O)(C(=O)OC)[C@H](OC(C)=O)[C@]5(CC)C=CCN6CC[C@]43[C@@H]65)C2)C1 (stereo partly drawn),outcome,[3],inactive
same,outcome,[4],inactive
CC(O)c1cc(C(=O)N[C@@H](C)Cn2ccc(-c3ccc(C#N)c(Cl)c3)n2)n[nH]1 (stereo partly drawn),Potency,[5],inactive
O=C(/C=C/c1cccc(S(=O)(=O)Nc2ccccc2)c1)NO,Potency,[5],2.34 µM (active)
CC#CC(=O)N1CCC[C@H]1c1nc(-c2ccc(C(=O)Nc3ccccn3)cc2)c2c(N)nccn12,Potency,[5],inactive
CCN1CCN(Cc2ccc(NC(=O)c3ccc(C)c(/C=C/c4cnc5[nH]ccc5c4OC)c3)cc2C(F)(F)F)CC1,Potency,[5],6.58 µM (active)
CC1=C(CO)C(=O)O[C@@H]([C@@H](C)[C@H]2CC[C@H]3[C@@H]4C[C@H]5O[C@]56[C@@H](O)C=CC(=O)[C@]6(C)[C@H]4CC[C@]23C)C1,Potency,[5],0.466 µM (active)
Cc1nc([C@](C)(O)CO)sc1-c1cnc(N)c(O[C@H](C)c2cc(F)ccc2-n2nccn2)c1,Potency,[5],inactive
COCCOc1cnc2ccn([C@H](C)c3nnc4c(F)cc(-c5cnn(C)c5)cn34)c(=O)c2c1,Potency,[5],inactive
CCNC(=O)Nc1ncc(-c2cc(-c3c(C)cc(OC)cc3C)nc(-c3cnccn3)n2)s1,Potency,[5],inactive
CC(C)[C@@H](CS(=O)(=O)C(C)C)N1C(=O)[C@@](C)(CC(=O)O)C[C@H](c2cccc(Cl)c2)[C@H]1c1ccc(Cl)cc1,Potency,[5],inactive
